Compound activity (PubChem)
Only some compounds are listed: those with a hit (about 2.5% of all), similar ones and a draw of the others.
ULK1 primary: inhibitors of human ULK1 kinase. AlphaScreen Atg13 phosphorylation by ULK1, luminescence. actives 1.9% (n = 30,000). inhibition, % at 5.96 µM. O75385; in the data active = inhibition above about 43%;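 also: 0% = median of compound wells and 100% = no enzyme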
ASK1 inh: inhibitors of human ASK1 kinase. Q99683. AlphaScreen MKK6 phosphorylation by ASK1, luminescence. inhibition, % at 7.44 µM. actives 0.99% (n = 22,000). AID 1159602; in the data active = inhibition above about 35%;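 also: 0% = median of compound wells and 100% = no enzyme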
AlphaScreen intf: counter-screen for ASK1 inhibitors: AlphaScreen optical interference. shares compounds with ASK1 inh. AlphaScreen TruHits beads, signal interference counterscreen. IC50, µM. actives 20% (n = 220);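 active = IC50 of 10 µM or lower in the counterscreen; inactive = IC50 above 10 µM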;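 also: loss of AlphaScreen light from TruHits beads alone with no ASK1 enzyme present; potency of signal reduction so a low IC50 flags an assay artifact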
The depositor's hits bear a star; ! = not confirmed by another sample.

CN1CCN(c2ccc(-c3nc4ccc(C(=O)NCCOc5ccccc5)cc4s3)cc2)CC1 was read as ULK1 primary 5 and ASK1 inh -8.
`Cn1ccc(-c2ccccc2Nc2ccnc(Nc3ccc(N4CCOCC4)cc3)c2)n1` gave ULK1 primary -4 and ASK1 inh 19.
CN(C)[C@@H]1C(=O)C(C(=O)NCN2CCCC2)=C(O)[C@@]2(O)C(=O)C3=C(O)c4c(O)cccc4[C@@](C)(O)C3CC12 (stereo partly drawn) was read as ULK1 primary 28.
For NC(=O)c1ccccc1Nc1nc(Nc2ccc(N3CCOCC3)c(F)c2F)ncc1Cl the results were ULK1 primary 39 and ASK1 inh -52.
For CCN(CC)C(=O)C1CCCN(c2nc(Nc3ccc(N4CCOCC4)cc3)c3ncn(Cc4ccc(C(F)(F)F)cc4)c3n2)C1 (stereo not drawn) the results were ULK1 primary -17, ASK1 inh 56* and AlphaScreen intf >20.
CCCNC(=O)c1ccnc(-c2cccs2)c1 was read as ULK1 primary 2 and ASK1 inh 5.
COc1cc(Nc2nc(Nc3ccncn3)ncc2C)cc(OC)c1OC was read as ULK1 primary 15 and ASK1 inh 23.
For Cc1cnc(-c2cccc(N)c2)nc1Nc1ccc(N2CCOCC2)cc1 the results were ULK1 primary -10, ASK1 inh 51* and AlphaScreen intf >18.
CNC(=O)c1ccccc1Nc1cc(Nc2ncccc2C)ncc1C(F)(F)F was read as ULK1 primary 62* and ASK1 inh -3.
`O=C(NC1CC1)c1csc(Nc2nccc3ccccc23)n1` gave ULK1 primary -3 and ASK1 inh 7.
For Cc1n[nH]c(C)c1-c1cc(F)cc(-c2ccnc(Nc3ccc(-n4cnc(N5CCOCC5)n4)cc3)n2)c1 the results were ULK1 primary 13, ASK1 inh 48* and AlphaScreen intf >19.
Screening Nc1cc(C2=C3C=C(Br)N=C3C(=O)NCC2)c(O)[nH]1 returned ULK1 primary 31 and ASK1 inh 17.
Screening O=C(NCCCN1CCCC1=O)c1cc(Nc2ccc(N3CCOCC3)cc2)nc2ccccc12 returned ULK1 primary 4 and ASK1 inh 4.
For O=C(Nc1ccc2[nH]ncc2c1)[C@H]1CCCN1C(=O)[C@H](O)c1ccccc1 the results were ULK1 primary 7 and ASK1 inh 1.
FC(F)(F)c1cc(-c2ccnc(Nc3ccc(N4CCOCC4)nc3)n2)cc(N2CCOCC2)c1 was read as ULK1 primary 8 and ASK1 inh 16.
`COc1cc2nc(Nc3ccc(N4CCOCC4)cc3)nc(NCc3cccc(C(F)(F)F)c3)c2cc1OC` gave ULK1 primary -15, ASK1 inh 52*! and AlphaScreen intf 6.2*.
CCCNc1nc(Nc2ccc(N3CCOCC3)cc2)nc2c1ncn2Cc1ccc(C(F)(F)F)cc1 was read as ULK1 primary -2, ASK1 inh 40* and AlphaScreen intf inactive.
O=C1CCCN1CCCNc1nc(Nc2ccc(-n3ccnc3)cc2)nc2c1ncn2-c1ccsc1 was read as ULK1 primary 25, ASK1 inh 47* and AlphaScreen intf >20.
CN1CCN(c2ccc(Nc3cc(Nc4ccccc4C(N)=O)ccn3)cc2)CC1 was read as ULK1 primary 40 and ASK1 inh 7.
`COc1cc2nc(Nc3ccccn3)nc(Nc3ccc(N4CCOCC4)cc3)c2cc1OC` gave ULK1 primary -9 and ASK1 inh 9.
For FC(F)(F)c1ccc(Cn2cnc3c(NCc4cccnc4)nc(N4CCc5ccccc5C4)nc32)cc1 the results were ULK1 primary -12 and ASK1 inh -6.
Screening CC(C)n1cnc2c(Nc3ccc(N4CCOCC4)cc3)nc(Nc3cccnc3)nc21 returned ULK1 primary 49* and ASK1 inh -7.
For Cc1[nH]ncc1-c1cc2c(cc1F)nc(C1COc3ccccc3C1)n2CCN(C)C (stereo not drawn) the results were ULK1 primary -9 and ASK1 inh 1.
`Oc1ccc(CCNc2nc(NC3CCN(Cc4ccccc4)CC3)nc3c2ncn3Cc2ccc(C(F)(F)F)cc2)cc1` gave ULK1 primary -8, ASK1 inh 39* and AlphaScreen intf >20.
`COc1ccc(-c2nc(NCc3cccc(C(F)(F)F)c3)c3ncn(Cc4ccc(C(F)(F)F)cc4)c3n2)cc1` gave ULK1 primary -19 and ASK1 inh -7.
Screening O=C(CCl)Nc1ccc2nsnc2c1 returned ULK1 primary 2.
O=C1OCCN1c1ccc(Nc2nccc(-c3cncc(N4CCOCC4)c3)n2)cc1 was read as ULK1 primary 4 and ASK1 inh 6.
CC(C)n1c(-c2ccc(C(N)=O)cc2)nc2c(Nc3ccc(Oc4ccccc4)cc3)ncnc21 was read as ULK1 primary -29, ASK1 inh 37* and AlphaScreen intf >20.
`CC(=O)Nc1ccc(Nc2nc(-c3cccc(N)c3)nc3nc[nH]c23)cc1` gave ULK1 primary 11 and ASK1 inh 15.
Screening Cc1cc(-c2ccncc2)cc(C)c1NC(=O)C1COc2ccccc2O1 (stereo not drawn) returned ULK1 primary 3 and ASK1 inh 8.
`O=C(NCc1ccccc1)c1cnc(Nc2ccc(C(F)(F)F)cc2)s1` gave ULK1 primary -20 and ASK1 inh -5.
c1cnc(Nc2nc(Nc3ccc4c(c3)OCO4)c3ncn(C4CCCCC4)c3n2)cn1 was read as ULK1 primary 1 and ASK1 inh 2.
For COc1cc(Nc2cc(NCCN3CCOCC3)nc(N)n2)cc(OC)c1OC the results were ULK1 primary 2 and ASK1 inh -6.
Screening O=C(Cc1cn(-c2ccc(N3CCN(Cc4ccc5c(c4)OCO5)CC3)nn2)c2ccccc12)Nc1ccc(N2CCOCC2)cc1 returned ULK1 primary 21, ASK1 inh 39* and AlphaScreen intf >20.
Screening Oc1ccc(CCNc2nc(Nc3cnccn3)nc3c2ncn3-c2ccccc2)cc1 returned ULK1 primary -13 and ASK1 inh 15.
Screening Cc1ccsc1/C=N/NC(=O)C(=O)NCc1cccnc1 returned ULK1 primary 4.
O=C(NC1CC1)c1ccc(-c2nc(C(=O)NCc3nc4ccccc4[nH]3)cs2)cc1 was read as ULK1 primary 20 and ASK1 inh -13.
Cc1ncn(-c2ccc(Nc3nccc(-c4ccc(C#N)c(N5CCCC5)c4)n3)cc2)n1 was read as ULK1 primary -9 and ASK1 inh -4.
`CC(C)n1cnc2c(Nc3ccc(Oc4ccccc4)cc3)nc(Nc3cccnc3)nc21` gave ULK1 primary 8 and ASK1 inh 15.
FC(F)(F)c1cccc(CNc2nc(Nc3ccncn3)nc3c2ncn3-c2ccsc2)c1 was read as ULK1 primary -4 and ASK1 inh -27.
CC(C)n1cnc2c(Nc3ccc4c(c3)OCO4)nc(Nc3cccc(N(C)C)c3)nc21 was read as ULK1 primary 16, ASK1 inh 37* and AlphaScreen intf >20.
Screening CCN(CC)C(=O)C1CCCN(c2nc(NCc3cccc(C(F)(F)F)c3)c3ncn(C4CCCCC4)c3n2)C1 (stereo not drawn) returned ULK1 primary -2 and ASK1 inh 9.
